# Screening results: PubChem BioAssay, National Center for Advancing Translational Sciences (NCATS)
# ELG1 repair inh = qHTS screen for small molecules that inhibit ELG1-dependent DNA repair in human embryonic kidney (HEK293T) cells expressing luciferase-tagged ELG1 | HEK293T ELG1-luciferase reporter, luminescence, 16 h; DNA damage induced by 5-fluorouridine | Potency, µM (highest dose often 46.1 µM), without a hit: top-dose activity change, negative = inhibition, actives largely listed as inhibitors | 2.3% of 330,000 active | AID 504467, 2011; further: on the % scale 0 is the no-effect control and ±100 the full control effect; nearly all actives have a fitted effect of over 55% in size
#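 In this reporter screen, reduction of luminescence relative to DMSO vehicle indicated activity. Compounds and 5-fluorouridine were added together to 2,000 cells per well, incubated for 16 hr at 37 °C, then developed with ONE-Glo.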
# FLuc modulator = qHTS profiling assay for firefly luciferase inhibitor/activator using purifed enzyme and Km concentrations of substrates (counterscreen for miR-21 project); Potency, µM (doses to about 57.5 µM), for the others: at the highest dose activity change, negative = inhibition, usual class: inhibitors; 6.9% of 360,000 active; Luciferin 4-monooxygenase (Photinus pyralis), P08659; purified FLuc, Km substrates, luminescence inhibition;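 further: plate controls were vehicle for no effect and reference inhibitor for full effect; nearly all actives have a fitted effect of over 55% in size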
# Target sequence (P08659 whole entry, looked up): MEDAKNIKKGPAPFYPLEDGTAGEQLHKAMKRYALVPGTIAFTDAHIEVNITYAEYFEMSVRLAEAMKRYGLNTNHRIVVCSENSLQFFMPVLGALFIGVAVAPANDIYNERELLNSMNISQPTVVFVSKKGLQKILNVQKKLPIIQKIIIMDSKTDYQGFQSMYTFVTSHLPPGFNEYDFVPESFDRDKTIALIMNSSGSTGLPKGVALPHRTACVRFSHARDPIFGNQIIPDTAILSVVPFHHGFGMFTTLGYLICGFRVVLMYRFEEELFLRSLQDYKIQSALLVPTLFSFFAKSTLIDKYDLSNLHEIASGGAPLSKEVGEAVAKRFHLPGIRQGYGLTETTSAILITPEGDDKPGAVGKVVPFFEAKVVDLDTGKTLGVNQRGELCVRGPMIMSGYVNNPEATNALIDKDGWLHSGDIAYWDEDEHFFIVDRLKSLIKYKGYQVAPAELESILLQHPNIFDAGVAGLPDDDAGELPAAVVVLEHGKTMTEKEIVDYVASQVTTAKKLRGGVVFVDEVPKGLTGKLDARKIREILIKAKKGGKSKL
#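 Purified P. pyralis luciferase (10nM final) with 10uM D-luciferin and 10uM ATP (Km levels) in 50mM Tris acetate pH 7.5, 10mM Mg acetate, 0.01% Tween-20, 0.05% BSA; qHTS 6-point titration, ~60 µM downward; luminescence read.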
# ELG1 genotoxic = qHTS screen for small molecules that induce genotoxicity in human embryonic kidney (HEK293T) cells expressing luciferase-tagged ELG1 | AID 504466, 2011 | Potency, µM (titrated, usually from 46 µM), for inactives: at the top dose activity change, positive = activation, actives largely listed as activators | HEK293T ELG1-luciferase reporter, luminescence, 16 h | 1.3% of 330,000 active; further: % of control where 0% means no effect; nearly all actives have a fitted effect of over 60% in size
#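 Screening used a luciferase reporter fused to human ELG1 in HEK293T cells. Luminescence was read on a CCD plate imager after 16 hr exposure and 30 min ONE-Glo incubation.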
# Rab9 promoter act = qHTS Assay for Rab9 Promoter Activators | AID 485297, 2010 | Huh7 Rab9 promoter-luciferase reporter, luminescence, 24 h | Potency, µM (series often up to 9.22 µM), without a hit: top-dose activation, negative = inhibition, most hits filed as activators | 2.8% of 320,000 active; further: % of control where 0% means no effect; nearly all actives have a fitted effect of over 60% in size
#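 Using Huh7 cells stably transfected with Rab9 promoter–luciferase, compounds were incubated 24 h at 37 °C, 5% CO2; luciferase luminescence was read 10 min after reagent addition.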
# SMN2 splice enh = qHTS Assay for Enhancers of SMN2 Splice Variant Expression; 2.8% of 210,000 active; HEK293 SMN2-luciferase splicing reporter, luminescence, 30-36 h; Potency, µM (doses to about 46.1 µM), for inactives: at the highest dose activity change, positive = activation, actives largely listed as activators; further: % of control where 0% means no effect; nearly all actives have a fitted effect of over 55% in size
#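 HEK293 cells carry an SMN2 minigene-luciferase reporter in which exon 7 inclusion puts luciferase in frame. Cells were seeded at 2000 cells/well, attached for 10-12 hours, then exposed to compounds for 30-36 hours at 37C before ONE-Glo luminescence.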
# NPC1 promoter act = qHTS Assay for NPC1 Promoter Activators; Huh7 NPC1 promoter luciferase reporter, 24 h; Potency, µM (titrated, usually from 9.22 µM), for inactives: at the highest dose activation, most hits filed as activators; 2.4% of 320,000 active; AID 485313, 2010; further: % of control where 0% means no effect; nearly all actives have a fitted effect of over 60% in size
#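 Quantitative HTS used a cell-based reporter: Huh7 cells stably bearing the NPC1 promoter upstream of luciferase were treated with compounds for 24 h, and promoter activation was read as luminescence.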
# * hit, by the source's call; ? = inconclusive; . = no result shown. Only some compounds are listed: those with a hit (about 9.2% of all), similar ones and a draw of the others. The call rests on the fitted dose curve; in most records, active means well fitted curve in the direction sought with a large enough effect; inconclusive means small, poorly fitted or top-dose-only effect, or another doubt; inactive means no such curve, though single readings can be large; an effect the other way counts as inactive or inconclusive. Potency means the concentration at half of the fitted maximal effect.
SMILES,ELG1 repair inh,FLuc modulator,ELG1 genotoxic,Rab9 promoter act,SMN2 splice enh,NPC1 promoter act
COc1cccc2sc(/N=C/N(C)C)nc12,?,-1%,6%,9%,.,8%
Oc1ccc(N=C/C=C/c2cccc(Br)c2)cc1-c1nc2ccccc2s1,?,6µM*,?,?,76%,?
CC(C)(C)c1ccc(C(=O)CC(=O)c2cc(Cl)ccc2O)cc1,1%,-5%,?,-2%,-88%,23%
CCCCOc1cccc(-c2nnc(N)s2)c1,?,?,?,9%,?,3%
COC(=O)Nc1ccc(Oc2ccccc2)cc1,?,?,?,0%,?,2%
O=C(COC(=O)c1cccnc1)c1ccc(Cl)cc1,10%,11µM*,-5%,-2%,-20%,-5%
COCCn1c(SCC(=O)c2c(N)n(C3CC3)c(=O)[nH]c2=O)nnc1-c1cccc(C)c1,2%,.,0%,-2%,.,1%
Cc1ccc(Nc2c(-c3ccccn3)nc3ccc(Br)cn23)cc1,.,0%,.,.,5%,.
COc1cc(OC)cc(C(=O)Nc2ccc(-n3cnnn3)c(C)c2)c1,?,15µM*,?,?,23%,?
COc1ccc(C(=O)NCCn2cc(SCC(=O)Nc3cc(C)on3)c3ccccc32)cc1OC,?,-19%,-15%,-3%,-11%,1%
O=[N+]([O-])c1cccc(/C=N/Nc2ccccn2)c1,?,3µM*,?,4µM*,11µM*,?
S=C(NCCc1ccccc1)Nc1ccc(N2CCCCC2)cc1,13%,0%,0%,3%,.,-2%
CC(C)n1cnc2c(oc3ccccc32)c1=O,?,17µM*,14%,11%,.,7%
CCCCn1c(N)c(N(CCOC)C(=O)CSc2n[nH]c(-c3ccc(C)cc3)n2)c(=O)[nH]c1=O,3%,3%,2%,-2%,.,-4%
COc1cc(/C=N/Nc2ccc(F)cc2F)cc(OC)c1OC,-27%,?,14%,2%,.,0%
Nc1cc(N)nc(SCC(=O)Nc2ccccc2N2CCOCC2)n1,8%,1%,1%,0%,.,2%
CCc1ccc(CNC(=O)c2cc3c(C)nc4ccccc4c3o2)cc1,15µM*,2%,?,-19%,-96%,-5%
Cc1ccc(C(=O)NCCCNC(=O)Cc2ccccc2)cn1,8%,0%,0%,5%,.,-3%
COc1cccc(-c2cc(C(=O)Nc3cccnc3)no2)c1,?,1.3µM*,?,-1%,-8%,-2%
Cc1ccc(C)c(S(=O)(=O)Nc2ccccc2C(=O)Nc2cc(C)on2)c1,26µM*,-2%,-7%,3%,-22%,-5%
O=C(CSc1nnc2ccccn12)NNC(=O)c1ccc(Cl)cc1,-2%,-7%,-2%,-4%,-7%,-2%
CN(C)S(=O)(=O)c1ccc(Cl)c(NC(=O)CN2CCCCCC2)c1,-4%,4%,-4%,-4%,-5%,-1%
O=C(Nc1ccc(N2CCN(C(=O)c3ccco3)CC2)cc1)c1ccc2c(c1)OCO2,18µM*,0%,7%,-1%,-39%,2%
COc1cccc(/C=C/C(=O)OCC(=O)c2cc(C)n(CC3CCCO3)c2C)c1OC (stereo not drawn),?,13µM*,1%,8%,.,5%
COc1ccc(Nc2cc(C)c3ccc(O)cc3n2)cc1,7%,24µM*,7%,-3%,.,5%
Cn1ncc([N+](=O)[O-])c1C(=O)Nc1ccc(-c2nc3ccccc3[nH]2)cc1,?,21µM*,?,?,?,?
